# Results: PubChem BioAssay (Tox21)
# Inconclusive results are not listed. Where a call stands in place of a potency, no number is given. Unmarked numbers belong to inactive results. The source made the active and inactive calls. Unless noted, calls come from the whole dose curve; as a rule, active = well fitted curve in the direction sought with a large enough effect in the repeat runs; inconclusive = weak or mixed curves; inactive = no such curve, though single readings can be large; an effect the other way counts as inactive or inconclusive.
# How the values were obtained:
# [1] = qHTS assay to identify small molecule antagonists of the thyroid receptor (TR) signaling pathway - cell viability counter screen (AID 743064); note: nearly all actives have a fitted effect of over 50% in size
# How it was run: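 GH3.TRE-Luc rat pituitary cells dosed after 4 hr plating, co-stimulated with T3 at 1 nM final, incubated 23.5 h at 37 C. Viability measured in the same wells by CellTiter-Fluor fluorescence after 30 min further at 37 C.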
# [2] = qHTS assay to identify small molecule antagonists of the thyroid receptor (TR) signaling pathway (AID 743065); note: series mostly up to about 70 µM; nearly all actives have a fitted effect of over 55% in size
# How it was run: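 GH3.TRE-Luc rat pituitary cells (two TREs driving luciferase) were dosed with compound, then stimulated with 1 nM T3 (final) for 23.5 h at 37 C. ONE-Glo luminescence was the read-out, with CellTiter-Fluor fluorescence as the cytotoxicity counter-screen.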
# [3] = system: thyroid hormone receptor (rat, GH3 cells); test: qHTS assay to identify small molecule agonists of the thyroid receptor (TR) signaling pathway (AID 743066; calls by dose curve)
# [4] = target: Estrogen receptor (Homo sapiens) (UniProt P03372); test: qHTS assay to identify small molecule antagonists of the estrogen receptor alpha (ER-alpha) signaling pathway (AID 743069; active = well fitted curve in the direction sought with a large enough effect in the signal ratio in the repeat runs, not every such curve was filed as active; the % refers to the signal ratio)
# Estrogen receptor (Homo sapiens), sequence (P03372 whole entry, looked up): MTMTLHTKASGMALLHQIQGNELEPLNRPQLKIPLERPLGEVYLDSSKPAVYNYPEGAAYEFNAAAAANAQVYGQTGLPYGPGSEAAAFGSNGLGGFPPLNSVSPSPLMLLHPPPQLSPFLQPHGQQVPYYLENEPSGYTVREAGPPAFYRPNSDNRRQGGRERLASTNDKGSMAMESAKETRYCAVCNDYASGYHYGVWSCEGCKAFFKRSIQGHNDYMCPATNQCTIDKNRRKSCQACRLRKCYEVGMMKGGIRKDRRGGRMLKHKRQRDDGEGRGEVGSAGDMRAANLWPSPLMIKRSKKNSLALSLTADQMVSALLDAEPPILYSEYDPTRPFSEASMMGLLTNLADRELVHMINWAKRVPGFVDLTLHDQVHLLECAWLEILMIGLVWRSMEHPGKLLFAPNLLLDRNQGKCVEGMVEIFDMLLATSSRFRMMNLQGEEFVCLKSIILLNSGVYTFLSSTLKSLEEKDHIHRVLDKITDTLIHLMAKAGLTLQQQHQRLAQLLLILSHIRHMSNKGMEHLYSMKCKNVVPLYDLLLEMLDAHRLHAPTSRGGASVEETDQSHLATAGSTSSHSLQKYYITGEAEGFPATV
# How it was run: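 Reporter cells (ER-alpha-bla, HEK293 background) are conditioned overnight in stripped-serum medium (2% charcoal-stripped FBS). Compound and 17beta-estradiol exposure runs 18 hr at 37C, 5% CO2.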
# [5] = qHTS assay to identify small molecule antagonists of the estrogen receptor alpha (ER-alpha) signaling pathway - cell viability counter screen (AID 743074; calls by dose curve;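 note: HEK293 cells carrying ER-alpha-UAS-bla reporter stimulated with 17beta-estradiol; nearly all actives have a fitted effect of over 45% in size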)
# [6] = target: Estrogen receptor (Homo sapiens) (UniProt P03372); test: qHTS assay to identify small molecule agonists of the estrogen receptor alpha (ER-alpha) signaling pathway (AID 743075; calls by dose curve;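 note: HEK293 GripTite cells with ER-alpha and UAS-driven beta-lactamase reporter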)
# [7] = target: Estrogen receptor (Homo sapiens) (UniProt P03372); test: qHTS assay to identify small molecule agonists of the estrogen receptor alpha (ER-alpha) signaling pathway using the BG1 cell line (AID 743079); note: nearly all actives have a fitted effect of over 20% in size; note: potency is the fitted concentration of half-maximal effect
# [8] = qHTS assay to identify small molecule antagonists of the estrogen receptor alpha (ER-alpha) signaling pathway using the BG1 cell line (AID 743080; calls by dose curve;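 note: BG1 cells stimulated with 17beta-estradiol alongside compound; series mostly up to about 70 µM; nearly all actives have a fitted effect of over 25% in size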)
# How it was run: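 Luminescence from a 4×ERE-luciferase reporter in BG1-Luc-4E2 cells served as read-out. Cells, pre-cultured 5 days in stripped-serum phenol-red-free medium, were exposed to compound with 17beta-estradiol co-stimulation for 21.5 h at 37 C.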
# [9] = qHTS assay to identify small molecule antagonists of the estrogen receptor alpha (ER-alpha) signaling pathway using the BG1 cell line - cell viability counter screen (AID 743081);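 note: compound given together with 17beta-estradiol as the ER stimulus; series mostly up to about 70 µM; nearly all actives have a fitted effect of over 45% in size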
# [10] = target: Aromatase (Homo sapiens) (UniProt P11511); test: qHTS assay to identify aromatase inhibitors (AID 743083); note: series mostly up to about 70 µM; nearly all actives have a fitted effect of over 55% in size
# Aromatase (Homo sapiens), sequence (P11511 whole entry, looked up): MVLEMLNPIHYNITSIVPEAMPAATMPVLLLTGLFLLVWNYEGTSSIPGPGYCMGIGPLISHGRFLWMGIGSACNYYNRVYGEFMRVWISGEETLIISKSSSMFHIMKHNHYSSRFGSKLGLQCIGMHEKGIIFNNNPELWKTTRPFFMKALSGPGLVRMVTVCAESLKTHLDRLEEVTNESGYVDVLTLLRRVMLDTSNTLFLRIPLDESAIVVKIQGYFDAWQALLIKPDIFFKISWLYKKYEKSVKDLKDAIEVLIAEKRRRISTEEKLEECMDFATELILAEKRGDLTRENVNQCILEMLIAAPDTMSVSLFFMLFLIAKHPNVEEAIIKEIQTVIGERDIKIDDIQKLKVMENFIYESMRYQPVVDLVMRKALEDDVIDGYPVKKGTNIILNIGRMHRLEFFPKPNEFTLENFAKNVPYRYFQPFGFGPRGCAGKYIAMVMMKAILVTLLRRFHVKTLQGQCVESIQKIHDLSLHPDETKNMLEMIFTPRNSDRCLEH
# [11] = qHTS assay to identify aromatase inhibitors - cell viability counter screen (AID 743084);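 note: cells stimulated with testosterone during compound exposure; nearly all actives have a fitted effect of over 55% in size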
# [12] = target: Aryl hydrocarbon receptor (Homo sapiens) (UniProt P35869); test: qHTS assay to identify small molecule that activate the aryl hydrocarbon receptor (AhR) signaling pathway (AID 743085);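 note: HG2L7.5c1 human HepG2 liver cells with stably integrated DRE-driven firefly reporter; series mostly up to about 70 µM; nearly all actives have a fitted effect of over 15% in size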
# Aryl hydrocarbon receptor (Homo sapiens), sequence (P35869 whole entry, looked up): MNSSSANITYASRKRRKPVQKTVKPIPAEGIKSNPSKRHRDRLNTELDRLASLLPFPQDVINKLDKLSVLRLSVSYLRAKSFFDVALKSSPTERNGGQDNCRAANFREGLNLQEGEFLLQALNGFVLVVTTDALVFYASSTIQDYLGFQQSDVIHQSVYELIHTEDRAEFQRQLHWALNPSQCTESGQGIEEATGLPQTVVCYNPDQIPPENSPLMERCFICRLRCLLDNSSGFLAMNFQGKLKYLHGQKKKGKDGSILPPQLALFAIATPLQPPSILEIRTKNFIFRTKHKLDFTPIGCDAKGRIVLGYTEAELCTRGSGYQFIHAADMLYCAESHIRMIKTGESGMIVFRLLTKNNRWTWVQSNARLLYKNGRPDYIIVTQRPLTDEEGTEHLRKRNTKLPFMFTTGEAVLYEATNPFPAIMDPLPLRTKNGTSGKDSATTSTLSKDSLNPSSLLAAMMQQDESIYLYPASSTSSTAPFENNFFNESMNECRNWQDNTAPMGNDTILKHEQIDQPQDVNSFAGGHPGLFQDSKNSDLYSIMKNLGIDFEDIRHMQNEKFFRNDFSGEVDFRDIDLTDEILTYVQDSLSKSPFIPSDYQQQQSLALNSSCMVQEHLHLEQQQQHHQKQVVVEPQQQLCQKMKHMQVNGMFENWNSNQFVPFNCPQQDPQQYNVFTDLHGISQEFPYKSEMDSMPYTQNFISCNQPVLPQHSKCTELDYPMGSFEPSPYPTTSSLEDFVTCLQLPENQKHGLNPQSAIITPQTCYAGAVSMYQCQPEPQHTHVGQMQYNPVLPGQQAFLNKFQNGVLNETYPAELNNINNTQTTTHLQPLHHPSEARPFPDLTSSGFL
# How it was run: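 HepG2 cells stably carrying a 20-DRE firefly luciferase reporter (HG2L7.5c1) treated with compound for 24 hr at 37C. Luciferase read by ONE-Glo luminescence, with CellTiter-Fluor viability read first.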
# [13] = qHTS assay to identify small molecule that activate the aryl hydrocarbon receptor (AhR) signaling pathway - cell viability counter screen (AID 743086);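 note: HepG2 liver cells carrying the AhR DRE luciferase reporter; series mostly up to about 70 µM; nearly all actives have a fitted effect of over 45% in size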
# How it was run: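 HepG2-AhR-luc (HG2L7.5c1) cells, 4000/well, treated 24 h at 37 C with compound; viability measured as CellTiter-Fluor fluorescence after 30 min in the same wells as the luciferase read.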
# [14] = qHTS assay to identify small molecule antagonists of the peroxisome proliferator-activated receptor gamma (PPARg) signaling pathway - cell viability counter screen (AID 743194); note: nearly all actives have a fitted effect of over 55% in size
# How it was run: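 Cytotoxicity counter screen in PPARg-bla HEK293H cells, same wells as reporter assay. Compounds plus 50 nM rosiglitazone (final) for 17 h at 37 C, then viability read by CellTiter-Glo luminescence.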
# [15] = qHTS assay for small molecule agonists of the antioxidant response element (ARE) signaling pathway - cell viability counter screen (AID 743203; calls by dose curve; note: nearly all actives have a fitted effect of over 55% in size)
# How it was run: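 Seeded at 2,000 cells/well, ARE-bla HepG2 cells were incubated 5 hrs before compound addition. After 16 hrs of treatment at 37C with 5% CO2, CellTiter-Glo reagent was added and luminescence read 30 min later.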
# [16] = qHTS assay for small molecule activators of the heat shock response signaling pathway - cell viability counter screen (AID 743209); note: nearly all actives have a fitted effect of over 50% in size
# How it was run: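 First, HSE-bla HeLa cells were seeded at 1500 cells/well and kept overnight at 37 C. Next, compounds were pinned in and incubated 5 h. After the FRET substrate step, CellTiter-Glo was added and luminescence read 30 min later.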
# [17] = qHTS assay for small molecule activators of the heat shock response signaling pathway (AID 743210; active = well fitted activation curve with a large enough effect in the signal ratio in the repeat runs, with a control signal flat, not every such curve was filed as active; the % refers to the signal ratio;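 note: HeLa cells with beta-lactamase reporter driven by heat shock elements; series mostly up to about 63 µM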)
# How it was run: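 Quantitative high-throughput format using an engineered HeLa line in which heat shock response elements drive beta-lactamase; after 5 h with compound, cells received a B/G FRET substrate and fluorescence was read.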
# [18] = target: Peroxisome proliferator-activated receptor gamma (Homo sapiens) (UniProt P37231); test: qHTS assay to identify small molecule antagonists of the peroxisome proliferator-activated receptor gamma (PPARg) signaling pathway (AID 743191; calls by dose curve; note: series mostly up to about 63 µM; nearly all actives have a fitted effect of over 30% in size)
# Peroxisome proliferator-activated receptor gamma (Homo sapiens), sequence (P37231 whole entry, looked up): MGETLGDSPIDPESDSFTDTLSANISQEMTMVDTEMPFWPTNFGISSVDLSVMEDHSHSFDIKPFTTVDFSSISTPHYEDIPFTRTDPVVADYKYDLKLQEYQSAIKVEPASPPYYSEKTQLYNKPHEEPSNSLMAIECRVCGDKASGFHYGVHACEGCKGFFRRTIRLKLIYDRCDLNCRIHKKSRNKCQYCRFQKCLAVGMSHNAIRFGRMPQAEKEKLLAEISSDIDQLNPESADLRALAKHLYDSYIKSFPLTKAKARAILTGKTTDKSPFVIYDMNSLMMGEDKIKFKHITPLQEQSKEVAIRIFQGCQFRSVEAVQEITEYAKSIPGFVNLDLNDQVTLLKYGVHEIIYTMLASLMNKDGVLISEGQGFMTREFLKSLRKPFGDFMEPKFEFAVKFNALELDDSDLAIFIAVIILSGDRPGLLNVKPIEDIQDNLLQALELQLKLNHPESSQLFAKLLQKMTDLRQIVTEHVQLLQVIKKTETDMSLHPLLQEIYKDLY
# How it was run: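 GeneBLAzer PPARg UAS-bla HEK293H cells, 5 h post-plating, exposed to compounds 17 h at 37C. LiveBLAzer B/G FRET substrate added for 1 h at room temperature; beta-lactamase reporter read by fluorescence intensity.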
# [19] = qHTS assay for small molecule agonists of the antioxidant response element (ARE) signaling pathway (AID 743202; active = well fitted activation curve with a large enough effect in the signal ratio in the repeat runs, not every such curve was filed as active; the % refers to the signal ratio)
# How it was run: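 Agonist mode reporter screen: HepG2 cells with ARE-controlled beta-lactamase are incubated with test compounds for 16 h at 37 C, and beta-lactamase activity is measured as fluorescence of cleaved B/G FRET substrate.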
# [20] = target: Peroxisome proliferator-activated receptor gamma (Homo sapiens) (UniProt P37231); test: qHTS assay to identify small molecule agonists of the peroxisome proliferator-activated receptor gamma (PPARg) signaling pathway (AID 743094; active = well fitted activation curve with a large enough effect in the signal ratio in the repeat runs, not every such curve was filed as active; the % refers to the signal ratio)
# How it was run: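 Quantitative HTS agonist mode: stable HEK293H line with UAS-beta-lactamase reporter under PPARg control, 17 h compound exposure at 37C, fluorescence after 1 h FRET substrate loading at room temperature.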
Compound,Potency [1],Potency [2],outcome [3],outcome [4],outcome [5],Potency [6],Potency [7],outcome [8],Potency [9],Potency [10],Potency [11],Potency [12],Potency [13],outcome [14],Potency [15],outcome [16],outcome [17],Potency [18],Potency [19],outcome [20]
CCCCC/C=C\CCC=O,inactive,inactive,inactive,inactive,inactive,inactive,inactive,inactive,inactive,inactive,inactive,inactive,inactive,inactive,inactive,inactive,inactive,–,–,–
C1CN(CCOCCN2CCOCC2)CCO1,inactive,inactive,inactive,inactive,inactive,inactive,inactive,inactive,inactive,inactive,inactive,inactive,inactive,–,inactive,inactive,inactive,inactive,inactive,–
N=C(N)c1ccc2cc(OC(=O)c3ccc(N=C(N)N)cc3)ccc2c1,inactive,inactive,inactive,inactive,inactive,inactive,inactive,inactive,inactive,inactive,inactive,inactive,inactive,inactive,inactive,inactive,inactive,–,–,inactive
COc1cc(C(=O)N2CCCCCCC2)cc(OC)c1OC,inactive,inactive,inactive,inactive,inactive,inactive,inactive,inactive,inactive,inactive,inactive,inactive,inactive,inactive,inactive,inactive,inactive,inactive,inactive,inactive
CC/C=C\CCOC(C)=O,inactive,inactive,inactive,inactive,inactive,inactive,inactive,inactive,inactive,inactive,inactive,inactive,inactive,inactive,inactive,inactive,inactive,inactive,inactive,–
CCCCC(CC)COC(=O)c1ccccc1O (configuration not stated),inactive,inactive,inactive,inactive,inactive,inactive,16.8 µM (active),inactive,inactive,inactive,inactive,inactive,inactive,inactive,inactive,–,inactive,inactive,inactive,inactive
Cc1ccc(C#N)cc1,inactive,inactive,inactive,inactive,inactive,inactive,inactive,inactive,inactive,inactive,inactive,inactive,inactive,inactive,inactive,inactive,inactive,–,–,inactive
CN1C(=O)N(C)C(O)C1O (configuration not stated),inactive,inactive,inactive,inactive,inactive,inactive,inactive,inactive,inactive,inactive,inactive,inactive,inactive,inactive,inactive,inactive,–,inactive,inactive,–
